Measured values from PubChem BioAssay AID1445 (SRMLSC, 2008).
Screen size: about 220,000 compounds; about 910 (0.41%) were called active.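 How the source made its calls: active means primary inhibition above the hit cutoff, then over 50% inhibition at one or more dose response concentrations (cut at about 23% in these data, passing the limit was not always enough); inconclusive means conflicting primary data, or primary hits not chosen for dose response; inactive means low primary inhibition, or under 50% at every dose.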 For the sample, actives were picked, then their nearest neighbours and some compounds at random. Potency and affinity values are given separately.

biological target: Aminopeptidase N (Plasmodium falciparum (isolate 3D7)) (UniProt O96935); assay: P. falciparum M1AAP inhibitors, biochemical, fluorogenic H-Leu-NHMec substrate, 1536-well (AID 1445); details: recombinant M1AAP, H-Leu-NHMec fluorogenic kinetic assay; at 30 µM, hits give high values unless noted;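 further: plate controls were DMSO full reaction for no effect and no enzyme background for full effect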
Sequence (O96935 whole entry, looked up): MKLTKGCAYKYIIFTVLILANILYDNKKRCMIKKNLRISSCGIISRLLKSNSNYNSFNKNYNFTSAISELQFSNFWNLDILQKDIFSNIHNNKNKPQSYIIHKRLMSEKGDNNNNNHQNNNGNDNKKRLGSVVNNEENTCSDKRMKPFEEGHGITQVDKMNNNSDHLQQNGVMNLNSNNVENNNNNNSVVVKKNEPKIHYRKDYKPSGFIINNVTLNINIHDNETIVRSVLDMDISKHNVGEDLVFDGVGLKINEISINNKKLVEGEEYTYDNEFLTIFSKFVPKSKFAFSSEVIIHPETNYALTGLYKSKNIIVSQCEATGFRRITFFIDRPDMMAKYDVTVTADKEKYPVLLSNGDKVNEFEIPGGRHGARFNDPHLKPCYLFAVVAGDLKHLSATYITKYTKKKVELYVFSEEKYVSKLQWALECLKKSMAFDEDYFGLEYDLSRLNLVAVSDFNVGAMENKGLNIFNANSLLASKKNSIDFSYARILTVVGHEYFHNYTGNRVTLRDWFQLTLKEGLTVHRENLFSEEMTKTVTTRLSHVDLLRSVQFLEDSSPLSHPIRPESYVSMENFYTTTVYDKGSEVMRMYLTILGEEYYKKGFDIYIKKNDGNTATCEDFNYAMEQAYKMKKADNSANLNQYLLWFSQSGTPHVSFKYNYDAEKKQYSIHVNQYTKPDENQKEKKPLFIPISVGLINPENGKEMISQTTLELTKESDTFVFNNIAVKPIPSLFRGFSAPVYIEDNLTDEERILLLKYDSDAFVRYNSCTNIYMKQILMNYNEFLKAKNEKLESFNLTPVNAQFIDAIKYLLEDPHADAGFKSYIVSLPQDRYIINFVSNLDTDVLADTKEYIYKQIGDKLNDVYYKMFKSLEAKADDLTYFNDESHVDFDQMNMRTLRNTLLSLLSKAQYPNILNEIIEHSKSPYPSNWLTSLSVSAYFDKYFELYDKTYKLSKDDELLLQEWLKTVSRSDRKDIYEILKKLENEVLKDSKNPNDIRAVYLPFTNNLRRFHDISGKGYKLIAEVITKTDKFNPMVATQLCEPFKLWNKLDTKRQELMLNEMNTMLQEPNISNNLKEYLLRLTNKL

Structure (SMILES)	inhibition
CCOc1cccc2cc(C(=O)Nc3ccccc3-c3ccccc3)c(=O)oc12	1.66% (inactive)
CC(C)CN(C(=O)CSc1nnc2ccccn12)c1c(N)n(CC(C)C)c(=O)[nH]c1=O	6.58% (inactive)
COc1ccc(-n2c(SCC(=O)Nc3cc(C)on3)nc3c([nH]c4ccccc43)c2=O)cc1	0.91% (inactive)
O=C(Nc1ccc2ncccc2c1)c1ccccc1Cl	16.8% (inactive)
CC(=O)Nc1ccc2nc(-c3ccncc3)[nH]c2c1	10.3% (inactive)
NC(=O)c1cc2c3ccccc3ccn2c1-c1ccccc1	0.96% (inactive)
O=C1C2C3C=CC(C4CC34)C2C(=O)N1/N=C/c1ccc(-c2ccc([N+](=O)[O-])cc2)o1 (configuration not stated)	7.6% (inactive)
CCCC1=[N+](CC(C)=O)CCn2c(C)ccc21	6.47% (inactive)
CCC1CCCCN1C(=S)NC(=O)c1ccc([N+](=O)[O-])cc1 (configuration not stated)	5.65% (inactive)
CC(C)c1ccc2oc(-c3ccc(N)cc3)nc2c1	4.91% (inactive)
Cc1ccc(-n2c(SCc3cn4ccsc4n3)nc3ccccc3c2=O)cc1	25.9% (active)
O=[N+]([O-])c1cc(S(=O)(=O)Nc2ccccc2)ccc1NCc1cccnc1	6.72% (inactive)
COn1c(SCc2cccnc2)nc2ccccc2c1=O	-0.13% (inactive)
Nc1nonc1C(=O)N/N=C/c1ccc(-c2cccc([N+](=O)[O-])c2)o1	7.55% (inactive)
CCn1c(CCNC(=O)c2ccc(Cl)c(Cl)c2)nnc1SCCOc1ccc(OC)cc1	1.21% (inactive)
COc1ccc(/C=C/C(=O)NCC2COc3ccccc3O2)c(OC)c1 (configuration not stated)	6.8% (inactive)
Cc1cc(=O)n(-c2ccc(Cl)cc2)c(=O)[nH]1	-2% (inactive)
O=C1NC(=S)N/C1=C\c1ccccc1OCc1ccc(C(=O)O)cc1	14.7% (inactive)
O=C(NCc1ccco1)C1CCCN(S(=O)(=O)c2cccc3cccnc23)C1 (configuration not stated)	9.65% (inactive)

Structure (SMILES)	inhibition
COc1ccc(N2CCN(Cc3cc(=O)oc4cc(-c5ccccc5)c(O)cc34)CC2)cc1	-0.12% (inactive)
Cc1ccc(N(Cc2ccccc2F)S(C)(=O)=O)cc1C	-9.52% (inactive)
COc1ccccc1NC(=O)Nc1ccccc1N1CCOCC1	3.89% (inactive)
O=C(NCc1ccco1)c1ccc(Cl)c(S(=O)(=O)N2CCOCC2)c1	0.38% (inactive)
O=C1N(Cc2ccccc2)CCCC12CCCN(Cc1ccccc1)C2=O	8.22% (inactive)
Cc1ccc(S(=O)(=O)Nc2ccc3oc(=O)sc3c2)c(C)c1	21.7% (inactive)
COc1ccc(C(=O)Nc2nc3nc(-c4ccccc4)cc(=O)n3[nH]2)cc1	10.9% (inactive)
C=CCn1c(-c2ccc(F)cc2)n[nH]c1=S	4.9% (inactive)
COc1ccc2[nH]c(=O)c(CN(C3CCCCC3)C(c3nnnn3Cc3ccco3)C(C)C)cc2c1 (configuration not stated)	23.7% (active)
CCOC(=O)c1ccccc1NC(=O)Cn1c(-c2nonc2N)nc2ccccc21	-0.93% (inactive)
O=[N+]([O-])c1cc(Cl)ccc1-c1nc(-c2ccncc2)no1	3.23% (inactive)
COc1ccc(C(=O)/C=C/Nc2cc(C)on2)cc1	8.8% (inactive)
O=C(Cc1nn[nH]n1)NCc1ccccc1Cl	1.85% (inactive)
CC1=C(C(=O)c2ccccc2)C(c2ccc(OC(F)F)cc2)NC(=S)N1 (configuration not stated)	3.11% (inactive)
COCCCn1c(=N)c(C(=O)NCc2ccc3c(c2)OCO3)cc2c(=O)n3ccccc3nc21	4.69% (inactive)
CCCCN(CC)C(=O)c1cc2cc3ccc(OC)cc3nc2o1	13.7% (inactive)
CSc1ccc(Cl)c(C(=O)NC2CCCC2)c1	1.66% (inactive)
O=C(NCc1cccs1)c1nn2cccnc2c1Cl	12.7% (inactive)
COCCN(C(=O)c1csnn1)C(C(=O)NC1CCCCC1)c1sccc1C (configuration not stated)	21.1% (inactive)

Structure (SMILES)	inhibition
COc1ccc(C=O)cc1OS(=O)(=O)c1ccc(NC(C)=O)cc1	4.39% (inactive)
N=C1/C(=C\c2ccc(-c3ccc(C(=O)O)cc3)o2)C(=O)N=C2SC=C(c3ccccc3)N12	8.48% (inactive)
O=C(c1ccc(C(F)(F)F)cc1)C1CCCN(C(=O)CN2C(=O)CSC2=O)C1 (configuration not stated)	-2.21% (inactive)
CCCn1c2ccccc2c2nnc(SCC(=O)Nc3cc(C)on3)nc21	10.3% (inactive)
Cc1ccc(S(=O)(=O)Nc2cc(-c3ccc(Cl)cc3)nn2C)cc1	4.66% (inactive)
CCN(CC)CCCNC(=O)C(C)n1c2ccccc2c2nc(=O)cc(C)n21 (configuration not stated)	3.31% (inactive)
C/C(=N/NS(=O)(=O)c1ccc(C)cc1)c1ccc(NC(=O)C(F)(F)F)cc1	2.89% (inactive)
Cc1ccc(S(=O)(=O)N2CCCC2C(=O)Nc2ccc(O)cc2)cc1 (configuration not stated)	7.62% (inactive)
COc1ccc(CCNC(=O)C(C)Sc2ccccc2)cc1OC (configuration not stated)	-0.82% (inactive)
O=C(O)c1cc(-c2ccc(/C=N/Nc3ccc(Cl)cc3)o2)ccc1Cl	16.9% (inactive)
O=C1Nc2ccccc2S/C1=C/Nc1cccc(Cl)c1	-0.46% (inactive)
CNc1oc(-c2ccc(C)cc2)nc1P(=O)(c1ccccc1)c1ccccc1	-2.06% (inactive)
O=c1[nH]c(CN2CCN(c3ccc([N+](=O)[O-])cc3)CC2)nc2ccsc12	25.9% (active)
O=C(O)c1ccccc1-c1nc2ccccc2[nH]1	0.23% (inactive)
CC(C)(C)NC(=O)NC(=O)COC(=O)CCCc1c[nH]c2ccccc12	3.27% (inactive)
CCCn1c(N2CCN(C)CC2)nc2c1c(=O)[nH]c(=O)n2C	-4.63% (inactive)
CCO/C=C1\C(=O)N(c2ccccc2)C(=O)c2ccccc21	-1.51% (inactive)
CCC(=O)Nc1ccc(-c2nc3ccccc3c(=O)o2)cc1	2.53% (inactive)
Cc1occc1C(=O)N/N=C/c1ccccn1	3.01% (inactive)
